The panel holds about 83,000 compounds, 20% with a hit somewhere; the sample as a whole holds those more often.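 The test compound was applied at a single concentration to cells in 96-well plates for 48 hours, and percent growth was recorded.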 A number with no mark means an inactive call. Activity calls are given as the source filed them. Rule for the calls: active = growth percent below 10; inactive = the rest.
The compounds below were run on OVCAR-8 ovarian (assay: NCI-60 one-dose screen, 48 h (100 = growth as untreated, 0 = no growth, -100 = all killed)). Settings: 10 µM unless noted.
`CC[C@H](C)[C@H](NC(=O)Nc1ccccc1)C(=O)N(C)[C@H](C[C@@H](OC(C)=O)c1nc(C(=O)N[C@@H](Cc2ccccc2)C[C@H](C)C(=O)OC)cs1)C(C)C` was tested, and the growth was 14.6%. With `c1ccc(CCN2CCCCC2Cc2ccccc2)cc1` (centres undefined) the growth was 106%. `CC(=O)O[C@H]1CCC2(C)C(=CCC3C2CCC2(C)/C(=N/OC(=O)c4ccc(N(CCCl)CCCl)cc4)CCC32)C1` (some centres undefined) was tested, and the growth was 56.4%. In the case of `O=[As]c1ccc(C(=O)c2ccc(Oc3ccccc3)cc2)cc1` (centres undefined), the growth is reported as -97.3% (active). `Cc1cc(NC(=O)NCCOc2ccc(N3C(N)=NC(N)=NC3(C)C)cc2Cl)ccc1S(=O)(=O)F` gave a growth of 25.3%. In the case of `COc1ccc2c(c1)NC1=C(C(=O)OC1)C2c1cc(OC)c(OC)c(OC)c1` (centres undefined), the growth is reported as 15.2%. For `C=CCc1ccc(OC(=O)Cc2ccccc2)c(OC)c1`, the growth was 109%. Compound `C[C@]12CCc3sc(-c4ccc(Cl)cc4)nc3C1=CC[C@@H]1[C@@H]2CC[C@]2(C)C(=O)CC[C@@H]12` has a growth of 80.4%. `C=CCC1(CC)C(=O)NC(=S)NC1=O` showed a growth of 100%. With `NC(Cc1ccc2c(c1)OCO2)c1ccc2c(c1)OCO2` (centres undefined) the growth was 102%. `O=C(CF)N(O)c1ccc(/C=C/c2ccccc2)cc1` showed a growth of 39.9%. `COc1ccc(/C=C(/C(=O)N2CCCC2)c2cc(OC)c(OC)c(OC)c2)cc1N` showed a growth of 41.8%. Compound `Nc1nc(N)c(-c2ccc(Cl)c(Cl)c2)c(/C=C/c2ccc(S(=O)(=O)F)cc2)n1` has a growth of 81.6%. `Nc1c(Br)cc([N+](=O)[O-])cc1[N+](=O)[O-]` showed a growth of 98%.
